{"source": "PubChem BioAssay AID2546", "about": "(National Center for Advancing Translational Sciences (NCATS), 2010)", "note": "Screen size: about 310,000 compounds; about 11,000 (3.5%) were called active. Not shown: some 8% with an inconclusive outcome. The full list was thinned out, with actives kept by preference. Values without a mark were called inactive. Calls come from the whole dose curve; as a rule, active = well fitted inhibition curve with a large enough effect; inconclusive = small, poorly fitted or top-dose-only effect, or effect the other way; inactive = flat fitted curve, though single readings scatter. % is set by controls: 0 for no effect and ±100 for the full control effect; potency is the fitted concentration of half-maximal effect."}
{"assay": "VP16 counterscreen qHTS for inhibitors of ROR gamma transcriptional activity;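 note: Gal4-VP16 expression switched on by copper sulfate through the metallothionein promoter; nearly all actives have a fitted effect of over 50% in size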", "settings": "Drosophila S2 Gal4-VP16 UAS-luciferase, luminescence, 20 h; series mostly up to 53.6 µM; activity, negative = inhibition: at the top concentration", "from_the_text": "NIH Molecular Libraries Probe Production Network [MLPCN]\nNIH Chemical Genomics Center [NCGC]\nAssay Provider: Dan Littman, New York University\nThe retinoic acid-related orphan receptor (ROR) gamma is a transcription factor that has a central role in the differentiation of Th17 cells, a subset of T helper cells that secrete the inflammatory cytokines IL-17, IL-17F, and IL-22. Th17 cells have been implicated in graft versus host disease, autoimmune disease and asthma. ROR gamma is induced in naive T helper cells in the presence of TGF-beta combined with IL-6, IL-21, or IL-23, and thereafter directs the expression of the Th17 lineage cytokines. To identify nonspecific inhibitors, a Drosophila Schneider cell line was stably transfected with two vectors: a gene expressing a fusion of the Gal4 DNA binding domain and VP16 transactivation domain under the control of the metallothionine promoter and a Photinus luciferase reporter regulated by the Gal4 binding site enhancer, UAS. […] Small molecule inhibitors that inhibit components common to the RORgt and VP16 assays, such as the Gal4 DNA binding domain or the UAS luciferase reporter, will be active in both assays and thus scored as nonspecific.\nFor screening, 600 cells in 4 uL/well were dispensed into white solid 1536-well plates (Grenier) using a solenoid-based dispenser. Following transfer of 23 nL compound or DMSO vehicle by a pin tool, the plates were incubated 1 hr at ambient temperature, and 1 uL/well copper sulfate (700 uM final concentration) was added. The plates were centrifuged 15 s at 1000 RPM and incubated 20 hr at ambient temperature. After addition of 1.5 uL Photinus luciferase detection reagent, the plates were incubated 10 min at ambient temperature and then read by a ViewLux (Perkin Elmer) to detect luminescence.", "units": {"activity, negative = inhibition": "%"}}
{"compound": "Cc1onc(-c2ccccc2)c1C(=O)N=C(N)c1ccc(Cl)cc1", "activity, negative = inhibition": 2.19}
{"compound": "CC(C)C[C@H]1CN=C(Nc2ccccc2)N1CC1CCCCC1", "activity, negative = inhibition": 7.18}
{"compound": "CCCCCCC(=O)N(O)C1CC(=O)N(c2ccccc2)C1=O", "note": "(stereo not drawn)", "Potency": "5.01 µM (active)"}
{"compound": "O=C(CN1CCC(NC(=O)Nc2ccccc2)CC1)Nc1cccc([N+](=O)[O-])c1", "activity, negative = inhibition": -0.0438}
{"compound": "CC1=C(C(=O)NC2CC(C)(C)Cc3c2cnn3-c2ccc(C)cc2)OCCO1", "note": "(stereo not drawn)", "activity, negative = inhibition": -4.61}
{"compound": "c1ccc(-c2nc(NCc3ccco3)c3ccccc3n2)cc1", "activity, negative = inhibition": -86.1}
{"compound": "O=C(Nc1ccccc1Cl)/C(Cl)=C(\\Cl)S(=O)c1ccccc1", "note": "(stereo not drawn)", "Potency": "0.794 µM (active)"}
{"compound": "Cc1ccc(CNC(=O)c2c(-c3ccccc3)noc2C)cc1", "activity, negative = inhibition": 2.32}
{"compound": "CC(=O)N1c2ccc(S(=O)(=O)N3CCC(C(=O)N4CCN(c5ccccc5)CC4)CC3)cc2CC1C", "note": "(stereo not drawn)", "activity, negative = inhibition": 4.75}
{"compound": "CC(=O)Nc1cccc(C(=O)OCN2C(=O)c3ccccc3C2=O)c1", "activity, negative = inhibition": -7.7}
{"compound": "CC1CCN(CCCn2c(SCC(=O)NC3CCCC3)nc3ccccc3c2=O)CC1", "activity, negative = inhibition": -1.18}
{"compound": "CC(NCC(=O)Nc1cc(Cl)cc(Cl)c1)c1ccccc1", "note": "(stereo not drawn)", "activity, negative = inhibition": -25.8}
{"compound": "CCS(=O)(=O)N1Cc2ccccc2CC1C(=O)Nc1ccc(OC)cc1OC", "note": "(stereo not drawn)", "activity, negative = inhibition": -9.75}
{"compound": "COc1ccc(C2=Nn3c(nnc3-c3ccccc3O)SC2)cc1", "activity, negative = inhibition": -17}
{"compound": "CCOC(OCC)c1ccc(/C=C\\c2nccc(N)n2)cc1", "activity, negative = inhibition": -13.3}
{"compound": "Cc1cccc(C(=O)NCCCN(C)CCCNC(=O)c2cccc(C)c2)c1", "activity, negative = inhibition": -3.12}
{"compound": "CCC(CC)COC(=O)C1=C(C)NC(=O)NC1c1ccc([N+](=O)[O-])cc1", "note": "(stereo not drawn)", "activity, negative = inhibition": -3.51}
{"compound": "O=C(NCC(=O)N1CCN(c2ccccc2O)CC1)c1ccc2ccccc2c1", "activity, negative = inhibition": 1.8}
{"compound": "Cc1ccc(NC2CCCN(C(=O)CCc3cn[nH]c3)C2)cc1C", "note": "(stereo not drawn)", "activity, negative = inhibition": -6.86}
{"compound": "CCn1ccnc1CN1CCCC(C(=O)c2ccc3c4c(cccc24)CC3)C1", "note": "(stereo not drawn)", "Potency": "4.47 µM (active)"}
{"compound": "Cc1ccc(NC(=S)N(CCCN2CCC(C)CC2)Cc2ccco2)cc1", "activity, negative = inhibition": 2.2}
{"compound": "N#Cc1cccc(CN2CCC(=O)N([C@H](CO)c3ccccc3)CC2)c1", "activity, negative = inhibition": 0.328}
{"compound": "COc1ccc(CN2CC(C(=O)NCCc3ccc(Cl)cc3)CC2=O)cc1", "note": "(stereo not drawn)", "activity, negative = inhibition": -9.08}
{"compound": "S=C(NCc1ccc(Cl)cc1)NC1CCCCC1", "Potency": "7.94 µM (active)"}
{"compound": "O=C(COc1ccc(Cl)cc1)NCCS(=O)(=O)N1CCN(c2ccc(F)cc2)CC1", "activity, negative = inhibition": -4.16}
{"compound": "O=C(NNC(=O)C(O)c1ccccc1)NC1CCCCC1", "note": "(stereo not drawn)", "activity, negative = inhibition": -6.21}
{"compound": "CC(=O)Oc1c2c(c3c(c1CC=C(C)C)O[C@@]14C(=CC5CC1C(C)(C)OC4(C/C=C(\\C)C(=O)O)C5=O)C3=O)OC(C)(CCC=C(C)C)C=C2", "note": "(stereo partly drawn)", "Potency": "5.62 µM (active)"}
{"compound": "C/C(CC(=O)Nc1ccc(N(C)C)cc1)=N\\NC(=O)c1ccccc1F", "activity, negative = inhibition": 16.6}
{"compound": "CC(C)CC(=O)Nc1ccc(Cc2ccncc2)cc1", "activity, negative = inhibition": 2.31}
{"compound": "Nc1ccc(Oc2ccc(Cl)cc2)cc1", "activity, negative = inhibition": 3.52}
{"compound": "COC(=O)c1ccc(CNC(=O)c2ccc3oc(C(C)C)nc3c2)cc1", "activity, negative = inhibition": -1.6}
{"compound": "COc1ccc(NC(=O)C2COc3ccccc3O2)cc1", "note": "(stereo not drawn)", "activity, negative = inhibition": -10.7}
{"compound": "O=C(Nc1nc2c(F)cc(F)cc2s1)C1COc2ccccc2O1", "note": "(stereo not drawn)", "activity, negative = inhibition": 4.29}
{"compound": "CCNC(=S)Nc1cccc(Cl)c1C", "Potency": "17.8 µM (active)"}
{"compound": "O=C(Nc1cc(N2CCOCC2)ncn1)NC1(C(F)(F)F)Oc2ccc(Cl)cc2O1", "note": "(stereo not drawn)", "Potency": "15.8 µM (active)"}
{"compound": "C=CCNC(=O)CSc1nc2scc(-c3ccco3)c2c(=O)n1CC=C", "activity, negative = inhibition": 2.38}
{"compound": "CC(C)c1ccc(S(=O)(=O)NC2CCCC2)cc1", "activity, negative = inhibition": -5.01}
{"compound": "CCCn1c(C(C)Nc2nc(-c3ccc(C)cc3)cs2)nc2cc(Cl)c(N3CCCCC3)cc21", "note": "(stereo not drawn)", "activity, negative = inhibition": -9.71}
{"compound": "COc1cccc(C(=O)CC(=O)C(=O)Nc2ccc([N+](=O)[O-])cc2C)c1", "activity, negative = inhibition": -23.3}
{"compound": "O=c1c2cc([N+](=O)[O-])ccc2nc2n1CCC2", "activity, negative = inhibition": -7.99}
{"compound": "Cc1ccc(/C=C2\\CCn3c2nc2cc(C(=O)O)ccc2c3=O)c(C)c1", "activity, negative = inhibition": 5.94}
{"compound": "Cc1c(C)c(C)c2[nH]c(=S)[nH]c2c1C", "Potency": "10 µM (active)"}
{"compound": "O=C(N/N=C/c1c[nH]c2ccccc12)c1ccccc1O", "Potency": "6.31 µM (active)"}
{"compound": "Cc1cccc(C)c1OCCN1CCOCC1", "activity, negative = inhibition": 6.41}
{"compound": "CCN1CCN(c2ccc(NC(=O)c3cnccn3)cc2)CC1", "activity, negative = inhibition": -0.768}
{"compound": "CCCNC(=O)CSc1nc(Cc2ccccc2)nc2ccccc12", "activity, negative = inhibition": 13.9}
{"compound": "CCN(CC)c1ccc(/C=N/NC(=O)c2cnccn2)c(O)c1", "Potency": "5.62 µM (active)"}
{"compound": "COc1ccccc1CNC(=O)c1ccc(N(C)S(=O)(=O)c2ccc(C)cc2)cc1", "activity, negative = inhibition": -4.62}
{"compound": "NS(=O)(=O)c1ccc2nc(NC(=O)CS(=O)(=O)c3ccc(F)cc3)sc2c1", "activity, negative = inhibition": -1.43}
{"compound": "CC(=O)Nc1cccc(NC(=O)c2c(-c3ccccc3)noc2C)c1", "activity, negative = inhibition": 1.1}
{"compound": "COc1ccc(/C=C2\\SC(=S)N(CCC(=O)Nc3cccc(C(=O)O)c3)C2=O)cc1OC", "activity, negative = inhibition": -1.72}
{"compound": "Cc1ccc(Oc2ccc(N)cc2)cc1", "activity, negative = inhibition": -9.31}
{"compound": "COC(=O)C1(CCSC)NC(c2ccc(OC)cc2OC)C2C(=O)N(c3cccc(C(C)=O)c3)C(=O)C21", "note": "(stereo not drawn)", "activity, negative = inhibition": 0.119}
